Among the data in PubChem BioAssay (NCATS) are Potency values, retold here.

Inconclusive results are not listed. Activity calls are given as the source filed them. Calls come from the whole dose curve; as a rule, active = well fitted cell-killing curve with a large enough effect; inconclusive = small, poorly fitted or top-dose-only effect, or effect the other way; inactive = no such curve, though single readings can be large or run the other way.
Potency is the fitted concentration of half-maximal effect.

The test can be described thus: Quantitative High-Throughput drug screen in 47 multiple myeloma cell lines against the NCATS MIPE library collection: AMO1_DSMZ cell viability assay (AID 1918927; note: nearly all actives have a fitted effect of over 30% in size). The following applies: AMO1 myeloma cells viability, CellTiter-Glo ATP luminescence, 48 h; series mostly up to 45.8 µM. An excerpt: PI: Beverly A. Mock Ph.D.
Laboratory of Cancer Biology and Genetics,
Center for Cancer Research, National Cancer Institute,
National Institute of Health, Bethesda, Maryland
Drug resistance and disease progression are common in multiple myeloma (MM) patients, underscoring the need for new therapeutic combinations. […] We hypothesized that effective combinations would reduce MYC expression and enhance p16 activity. […] These preclinical data identify potentially useful drug combinations for evaluation in drug-resistant MM and reveal potential mechanisms of combined drug sensitivity.
Described herein is the primary MIPE qHTS used to cherrypick compounds. Validated compounds were then further tested for potential synergistic activiy.
[1] Peat TJ, Gaikwad SM, Dubois W, Gyabaah-Kessie N, Zhang S, Gorjifard S, Phyo Z, Andres M, Hughitt VK, Simpson RM, Miller MA, Girvin AT, Taylor A, Williams D, D'Antonio N, Zhang Y, Rajagopalan A, Flietner E, Wilson K, Zhang X, Shinn P, Klumpp-Thomas C, McKnight C, Itkin Z, Chen L, Kazandijian D, Zhang J, Michalowski AM, Simmons JK, Keats J, Thomas CJ, Mock BA. Drug combinations identified by high-throughput screening promote cell cycle transition and upregulate Smad pathways in myeloma. Cancer Lett. 2023 Aug 1;568:216284. doi: 10.1016/j.canlet.2023.216284. Epub 2023 Jun 24. PMID: 37356470; PMCID: PMC10408729.
SEQUENCE No. (e.g., 1, 2, 3, etc.); […] (e.g., Cells, Incubation, Reagent, etc.); VALUE and DESCRIPTION.
1; Cells; 5 uL; white, solid bottom 1536-well Greiner assay plate.
2; Compounds; 23 nL; Kalypsis pin tool (Wako USA) equipped with a 1536-well pin head to transfer to the assay plates.
3; Incubation; 48 hours; 37C incubation.
4; Reagent;5uL; CellTiter Glo (Promega).
5; Detector; 425V; Luminescence; Viewlux PerkinElmer.
NOTES (numbers refer to Sequence numbers above)
1. The cell-based screening methods employed in this study were like those previously published. Briefly, the corresponding myeloma cell lines were screened in 1,536-well plates with 500 cells, 5-uL per well for inhibition of cell viability (assessed by measuring ATP levels with CellTiterGlo).
2. NCATS MIPE 4.0 library of approved and investigational drugs were added using the Kalypsis pin tool. Wells treated with DMSO only for 100% viability and media only wells for 0% viability were used as controls.
3. The assay plates were covered and incubated for 48 hours in a 37C, 5% CO2 incubator with controlled humidity.
4. After 48 hours, CellTilter-GloTM luminescent substrate mix (Promega) reagent was added to the assay plate and plates we incubated for 5 min at room temperature.
5. Signal was measured as median relative luminescence units on a ViewLux (PerkinElmer) multiplate reader.
[1] Heske CM, Davis MI, Baumgart JT, Wilson K, Gormally MV, Chen L, Zhang X, Ceribelli M, Duveau DY, Guha R, Ferrer M, Arnaldez FI, Ji J, Tran HL, Zhang Y, Mendoza A, Helman LJ, Thomas CJ. Matrix Screen Identifies Synergistic Combination of PARP Inhibitors and Nicotinamide Phosphoribosyltransferase (NAMPT) Inhibitors in Ewing Sarcoma. Clin Cancer Res. 2017 Dec 1;23(23):7301-7311. doi: 10.1158/1078-0432.CCR-17-1121. Epub 2017 Sep 12. PMID: 28899971; PMCID: PMC6636827.
Consider `CNc1nccc(-c2cccnc2Oc2cc(C(=O)Nc3cccc(C(F)(F)F)c3)ccc2C)n1`, for which the Potency was 9350 nM (active).

Turning to `Cn1c2cc(S(C)=O)sc2c2cnn(Cc3cccc(N)c3)c(=O)c21` (stereo not given), the Potency result is “inactive”.

In the case of `Fc1cc(-c2cccc3ncc(-c4cnn(C5CCNCC5)c4)nc23)cc(F)c1CN1CCOCC1`, the Potency was 8330 nM (active).

Take `Cc1c(C)n(Cc2ccc(-c3ccccc3C(=O)O)cc2)c2ccc(C(=O)N[C@@H](C)c3ccc([N+](=O)[O-])cc3)cc12`: the Potency was 118 nM (active).

For the compound `COc1ccc(CC2SC(=O)NC2=O)cc1C(=O)NCc1ccc(C(F)(F)F)cc1` (stereo not given), the Potency entry was “inactive”.

Turning to `CN1CCC(CNc2ccc3ncc(-c4cccc(OC(F)(F)F)c4)n3n2)CC1`, the Potency was 13200 nM (active).

As to `CCC1=C[C@@H]2CN(C1)Cc1c([nH]c3ccccc13)[C@@](C(=O)OC)(c1cc3c(cc1OC)N(C)[C@@H]1[C@@](O)(C(=O)OC)[C@H](OC(C)=O)[C@]4(CC)C=CCN5CC[C@]31[C@@H]54)C2`, the Potency was 52.6 nM (active).

Take `CC(C)(O)c1cc2nc(-c3cnc(N)nc3)nc(N3CCOCC3)c2s1`: the Potency was 93.5 nM (active).

As to `CN(c1ncccc1CNc1nc(Nc2ccc3c(c2)CC(=O)N3)ncc1C(F)(F)F)S(C)(=O)=O`, the Potency is 3320 nM (active).

Turning to `CC1COC2(CCN(c3nc(=O)c4cc(C(F)(F)F)cc([N+](=O)[O-])c4s3)CC2)O1` (stereo not given), the Potency result was “inactive”.

For the compound `O=C(O)c1ccc2cc(-c3ccc(O)c(C45CC6CC(CC(C6)C4)C5)c3)ccc2c1`, the Potency is 1320 nM (active).

In the case of `COc1cc(-c2nn(C3CCC(N4CCN(C(C)=O)CC4)CC3)c3ncnc(N)c23)ccc1NC(=O)c1cc2ccccc2n1C` (stereo not given), the Potency is 590 nM (active).

For the compound `COc1cc(C(=O)N2CCC(N3CCN(C)CC3)CC2)ccc1Nc1ncc2c(n1)N(C)c1ccccc1C(=O)N2C`, the Potency was 2350 nM (active).

For `O=C(Nc1cc(C(F)(F)F)cc(C(F)(F)F)c1)c1cc(Cl)ccc1O`, the Potency is 235 nM (active).

For `COc1cc(C)c(Sc2cnc(NC(=O)c3ccc(CNC(C)C(C)C)cc3)s2)cc1C(=O)N1CCN(C(C)=O)CC1` (stereo not given), the Potency result is “inactive”.

Turning to `O=c1c2ccccc2nc2n1CCc1c-2[nH]c2ccccc12`, the Potency result is “inactive”.

For `Cc1ccc(S(=O)(=O)Nc2cc(Cl)ccc2C(=O)Nc2nc(-c3ccccc3)cs2)cc1`, the Potency is 9350 nM (active).

Consider `CC(C)c1ccc(Cn2ccc3c4c(N)nc(NC5CC5)nc4ccc32)cc1`, for which the Potency is 935 nM (active).

Regarding `Cn1c(CNc2ccc(C(=N)N)cc2)nc2cc(C(=O)N(CCC(=O)O)c3ccccn3)ccc21`, the Potency result was “inactive”.

Consider `Cn1cc(-c2[nH]c3cc(NC(=O)[C@H](N)C4CCCCC4)cc4c3c2C=NNC4=O)cn1`, for which the Potency was 2960 nM (active).

Take `COC(=O)C1=C(C)NC(C)=C(C(=O)OCCN2CCN(C(c3ccccc3)c3ccccc3)CC2)C1c1cccc([N+](=O)[O-])c1` (stereo not given): the Potency result was “inactive”.

As for `CC(C)c1cnn2c(NCc3ccccc3)cc(N[C@@H](CO)[C@H](O)CO)nc12`, the Potency is 118 nM (active).

Turning to `CC1(O)CC(c2nc(-c3ccc4ccc(-c5ccccc5)nc4c3)c3c(N)nccn23)C1` (stereo not given), the Potency is 2960 nM (active).

For the compound `COc1ccc(OC)c(-c2nnc3ccc(-c4ccc(OC)c(O[C@@H]5CCOC5)c4)nn23)c1`, the Potency is 26400 nM (active).

With `Cc1ccc(-c2ncn(-c3ccc(Nc4nccc(-c5cccc(N6CCOCC6)c5)n4)cc3)n2)cn1`, the Potency is 132 nM (active).

Regarding `Cc1cc(Nc2nc(N[C@@H](C)c3ccc(F)cc3)c(C#N)cc2F)n[nH]1`, the Potency is 235 nM (active).

As to `CN(C)Cc1c(C(=O)NCCOc2ccc(C(=O)NO)cc2)oc2ccccc12`, the Potency was 526 nM (active).

In the case of `COc1ccc(-c2cc3c(C)nc(N)nc3n(C3CCC(OCCO)CC3)c2=O)cn1` (stereo not given), the Potency was 41.8 nM (active).

Consider `O=C(C=Cc1c(C(=O)O)[nH]c2cc(Cl)cc(Cl)c12)Nc1ccccc1`, for which the Potency entry was “inactive”.

As to `O=c1[nH]c(=O)n(C2CCCO2)cc1F` (stereo not given), the Potency entry was “inactive”.

`CC(C)c1nn(-c2c(Cl)cccc2Cl)c2nc(Cc3ccc(OCCO)cc3)[nH]c(=O)c12`: the Potency entry was “inactive”.

For `CC(C)c1ccccc1Cc1cc(C(=O)Nc2ccc(S(=O)(=O)c3ccccc3C(C)(C)C)cc2)c(O)c(O)c1O`, the Potency entry was “inactive”.

In the case of `Cc1cn(-c2cc(NC(=O)c3ccc(C)c(Nc4nccc(-c5cccnc5)n4)c3)cc(C(F)(F)F)c2)cn1`, the Potency result is “inactive”.

On to `CC[C@@]1(O)C(=O)OCc2c1cc1n(c2=O)Cc2cc3cc(O)ccc3nc2-1`, for which the Potency is 74.3 nM (active).

Consider `CC=C1NC(=O)[C@H]2CSSCCC=C[C@H](CC(=O)N[C@H](C(C)C)C(=O)N2)OC(=O)[C@H](C(C)C)NC1=O`, for which the Potency is 14.8 nM (active).

Take `COc1cc2c(Oc3ccc(-c4cnc(Nc5ccc(F)cc5)n(C)c4=O)cc3F)ccnc2cc1OCCCN1CCOCC1`: the Potency was 2350 nM (active).

Turning to `Cc1nc2ccc(CN(C)c3ccc(C(=O)N[C@@H](CCC(=O)O)C(=O)O)s3)cc2c(=O)[nH]1`, the Potency is 66.2 nM (active).

Consider `Cc1ccc(C(=O)Nc2ccc(CN3CCN(C)CC3)c(C(F)(F)F)c2)cc1C#Cc1cnc2cccnn12`, for which the Potency was 2960 nM (active).

In the case of `CC(C)(C)c1cc(C(C)(C)C)c(NC(=O)c2c[nH]c3ccccc3c2=O)cc1O`, the Potency entry was “inactive”.

Consider `CCS(=O)(=O)c1cccc(-c2cc(C(=O)NC3CCN(C)CC3)c(C)c3[nH]c4ncc(C)cc4c23)c1`, for which the Potency was 9350 nM (active).
